Bioassay records as filed in PubChem.
Gal4-VP16 FLuc: counter-screen for ROR gamma inhibitors: Gal4-VP16 reporter. Drosophila S2 Gal4-VP16 UAS-luciferase, luminescence, 20 h. Potency, µM (titrated, usually from 53.6 µM), without a hit: top-dose activity, negative = inhibition, usual class: inhibitors. hit rate 3.5% among 310,000. AID 2546;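 also: Gal4-VP16 expression switched on by copper sulfate through the metallothionein promoter; % is scaled to controls: 0 for no effect and ±100 for the full control effect; nearly all actives have a fitted effect of over 50% in size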
RORgamma inh: blocks mouse ROR gamma transcriptional activity; P51450; AID 2551; Drosophila S2 Gal4-RORgamma UAS-luciferase reporter, 20 h; Potency, µM (series often up to 53.6 µM), for the others: at the top dose activity change, negative = inhibition, most hits filed as inhibitors; hit rate 5.4% among 310,000; also: % is scaled to controls: 0 for no effect and ±100 for the full control effect; nearly all actives have a fitted effect of over 60% in size
Target sequence (P51450 whole entry, looked up, the tested form may be a part): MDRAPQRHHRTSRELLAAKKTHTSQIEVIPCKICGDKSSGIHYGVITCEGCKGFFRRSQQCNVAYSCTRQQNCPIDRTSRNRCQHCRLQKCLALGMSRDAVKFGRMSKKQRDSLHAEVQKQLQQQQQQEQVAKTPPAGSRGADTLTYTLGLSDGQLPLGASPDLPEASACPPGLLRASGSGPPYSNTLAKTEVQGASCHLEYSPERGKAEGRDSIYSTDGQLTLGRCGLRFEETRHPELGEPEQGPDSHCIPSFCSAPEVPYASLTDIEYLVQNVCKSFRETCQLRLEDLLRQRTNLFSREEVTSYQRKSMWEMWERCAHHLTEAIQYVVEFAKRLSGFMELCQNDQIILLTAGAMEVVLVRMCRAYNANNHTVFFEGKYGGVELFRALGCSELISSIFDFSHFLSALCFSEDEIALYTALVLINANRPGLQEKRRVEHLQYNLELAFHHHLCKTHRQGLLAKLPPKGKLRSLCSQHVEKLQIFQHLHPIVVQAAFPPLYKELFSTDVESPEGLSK
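ROR gamma transcriptional activity was tracked as Gal4-UAS luciferase output in stably transfected Drosophila Schneider cells, with compound added 1 hr before 700 uM copper sulfate induction and a 20 hr ambient-temperature incubation.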
SW480 rerep: inducers of DNA re-replication in SW480 colon cancer cells; SW480 DNA re-replication, Hoechst DNA content imaging, 48 h; Potency, µM (top dose mostly 46.1 µM), inactives show top-dose re-replication activation, hits mostly activators; hit rate 1.8% among 340,000; AID 624297; also: % of control where 0% means no effect; nearly all actives have a fitted effect of over 55% in size
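Compounds, transferred as 23 nL by pin tool, were incubated with cells for 48 hr; DNA content per nucleus was then quantified by Hoechst staining and fluorescence plate imaging.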
KB-V1 cytotox: kills drug-selected multidrug resistant KB-V1 cells; KB-V1 MDR cells viability, CellTiter-Glo, 72 h; Potency, µM (series often up to 46.1 µM), usual class: cytotoxic; hit rate 3.4% among 400,000; AID 1347076; also: % is scaled to controls: 0 for no effect and ±100 for the full control effect; nearly all actives have a fitted effect of over 60% in size
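KB-V1 MDR subline cells in DMEM (phenol-red free, 10% FBS) exposed to compounds in qHTS concentration series for 72 h at 37 degrees C. Viability read by CellTiter-Glo luminescence; concentration-effect curves fitted after normalization and correction.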
KB-3-1 tox: KB-3-1 parental cell cytotoxicity. hit rate 1.4% among 400,000. Potency, µM (top dose mostly 46.1 µM), most hits filed as cytotoxic. KB-3-1 viability, CellTiter-Glo ATP luminescence, 72 h. AID 1347075; also: % is scaled to controls: 0 for no effect and ±100 for the full control effect; nearly all actives have a fitted effect of over 60% in size
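72 h, 37 °C compound treatment of KB-3-1 parental cells; CellTiter-Glo added, 10 min, luminescence read. Data corrected against DMSO-only plates and normalized before curve fitting.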
MCF10A rereplic: induces DNA re-replication in MCF 10a normal breast cells; MCF 10A DNA re-replication, Hoechst nuclear intensity, 48 h; Potency, µM (titrated, usually from 46.1 µM), without a hit: top-dose activity, positive = re-replication, hits mostly activators; hit rate 2.9% among 350,000; AID 624296; also: % of control where 0% means no effect; nearly all actives have a fitted effect of over 50% in size
* marks the source's active call; other numbers are inactive results; i = inactive; ? = inconclusive; . = no result shown; [ ] = dose if it differs, or a comment. Rows were chosen to be rich in hits. Some 10% of all compounds tested hit in one or more screens of this group. Calls follow the shape of the dose curve; as a rule, active = well fitted curve in the direction sought with a large enough effect; inconclusive = small, poorly fitted or top-dose-only effect, or another doubt; inactive = no such curve, though single readings can be large; an effect the other way counts as inactive or inconclusive. Potency is read from the fitted curve at half-maximal effect.

SMILES | Gal4-VP16 FLuc | RORgamma inh | SW480 rerep | KB-V1 cytotox | KB-3-1 tox | MCF10A rereplic
CCCOc1ccc(/C=C/C(=O)Nc2sc(C)c(C)c2C(=O)OCC)cc1OC | . | . | . | i | i | .
Cc1ccccc1NC(=O)CN1C(=O)S/C(=C\c2ccc(-c3cc(C(=O)O)ccc3C)o2)C1=O | 2% | -14% | 9% | ? | i | ?
CCOCCCNC(=O)c1cc2c(=O)n3cccc(C)c3nc2n1C | 8% | 5% | 0.65µM* | i | ? | ?
CCCn1c(/C=N/Nc2nc3ccccc3[nH]2)nc2ccccc21 | 3.2µM* | 2µM* | . | ? | i | ?
Clc1ccccc1-c1cc2nc(NCc3ccco3)ccn2n1 | . | . | . | i | i | .
COC(=O)[C@@]1(Cc2ccc(OC)cc2)[C@H]2c3cc(C(=O)N(C)C)n(CCN4CNCC4=O)c3C[C@H]2CN1C(=O)c1ccccc1 | -21% | 13% | . | . | . | .
Nc1ccc(Cc2nc3c(ccc4ccccc43)[nH]2)cc1 | -1% | ? | 0% | i | i | -4%
Cc1ccc(NC(=O)c2oc3ccccc3c2NC(=O)c2ccc(F)c(F)c2)cc1 | . | . | . | i | i | .
CC(C)CCCC(C)C1CCC2C3CC=C4CC(=O)CC[C@@]4(C)C3CC[C@@]12C (some centres undefined) | -2% | -5% | . | . | . | .
Cc1cc2oc(=O)cc(CN3CCN(S(=O)(=O)c4ccc5c(c4)OCCO5)CC3)c2cc1C | 3% | 32% | -2% | i | i | 1%
CCc1ccc(C2=NN(c3ccc(S(N)(=O)=O)cc3)C(c3ccc(F)cc3)C2)cc1 (centres undefined) | ? | ? | 9.2µM* | ? | ? | ?
C=C(C)C1CC=C(C)/C(=N/NC(=O)COc2ccc(C)cc2)C1 (centres undefined) | -24% | ? | -1% | i | i | 8%
CC1CCc2c(sc3nnn(CC(=O)Nc4ccccc4Cl)c(=O)c23)C1 (centres undefined) | . | . | . | i | i | .
Cc1cc2cc(CN(Cc3ccc4c(c3)OCO4)Cc3nnnn3C3CCCC3)c(=O)[nH]c2cc1C | -12% | 38% | -2% | ? | i | -3%
CCn1cc(C(=O)O)c(=O)c2cc(F)c(N3CCN(C(=S)NC(=O)c4ccc(F)c(F)c4)CC3)cc21 | ? | ? | -3% | i | i | 19%
COc1ccc(NC(=O)NNC(=O)C(C)Oc2ccc(C(C)C)cc2)c(OC)c1 (centres undefined) | ? | 20µM* | -1% | i | i | 5%
N=c1c2c(-c3ccccc3)c(-c3ccccc3)n(Cc3ccco3)c2ncn1CCCO | 3.2µM* | 3.2µM* | ? | ? | i | ?
C#CCCCO/N=C1/C[C@@H](O)[C@@H](O)[C@@H]2[C@@H]3C(=O)N(CCC(=O)OCC)C(=O)[C@H]3CC[C@H]12 | 17%[10 µM] | 25%[10 µM] | . | . | . | .
Cc1n[nH]c(C)c1Cc1c(F)cccc1Cl | -9% | 16µM* | 3% | i | i | 2%
COc1cc(CN2C[C@@H](CO)O[C@@H](n3cnc4c(Nc5ccccc5)ncnc43)C2)cc(OC)c1OC | . | . | . | i | i | .
N#Cc1c(N)n(CCc2ccc(F)cc2)c2nc3ccccc3nc12 | 1% | -1% | 15µM* | i | i | ?
O=S(=O)(Nc1nc2ccccc2[nH]1)c1ccccc1 | -6% | -11% | -1% | 21µM* | i | -1%
Cc1ccc(O)c(N=CC2=C(O)c3ccccc3C2=O)c1 | 7.1µM* | 4µM* | ? | i | i | ?
CSc1nc2ccc(NC(=O)c3ccccn3)cc2s1 | ? | ? | ? | ? | i | 14%
CCC1C(c2ccccc2)N(C)C(c2ccccc2)CC1(O)c1ccccc1 (centres undefined) | 5% | -19% | ? | i | ? | ?
SMILES | Gal4-VP16 FLuc | RORgamma inh | SW480 rerep | KB-V1 cytotox | KB-3-1 tox | MCF10A rereplic
COc1cc(C(=O)NCCC(=O)N2CCCCC2)cc(OC)c1OC | 0% | 12% | -2% | i | i | 3%
Cc1cc(Nc2cccc([N+](=O)[O-])c2)c2cccc(C)c2n1 | -3% | -19% | -6% | i | i | -1%
Cc1ccc(CN(C)C(=O)CSc2nnc3n2CCCCC3)c(C)c1 | . | . | -2% | 15µM* | i | 11%
COc1cc(NS(=O)(=O)c2ccc(N/C=C(\C=O)c3nc4ccccc4o3)cc2)nc(OC)n1 | ? | 8.9µM* | 4% | i | i | ?
CCOc1ccc(NC(=O)CSc2nnc(-c3ccccc3Cl)n2Cc2ccco2)cc1 | -2% | ? | 3% | 21µM* | ? | 2%
CCc1nnc(NC(=O)c2ccc(OC)cc2OC)s1 | 10µM* | 6.3µM* | -1% | ? | i | 0%
COc1ccc2c(c1)c1c(c(=O)n(CCc3ccccc3)c(=O)n1Cc1cccc(F)c1)n2C | . | . | . | i | i | .
CC1CCC/C(=C\c2ccc(O)cc2)C1=O (centres undefined) | . | . | ? | i | i | -4%
Cc1ccc(C(=O)NN(C)c2nc3ccccc3nc2C(F)(F)F)cc1 | -12% | -6% | 13µM* | ? | 5.8µM* | 4.6µM*
COc1ccccc1/C=N/NC(=O)c1ccc(NC(=O)c2cccc([N+](=O)[O-])c2)cc1 | 0% | 30% | . | . | . | .
Cc1ccc(Oc2coc3cc(OCC(=O)NC4CCCCC4)ccc3c2=O)cc1 | . | . | . | i | i | .
O=C(Oc1ccc2ccccc2c1)c1ccco1 | -9% | 4% | -6% | ? | i | 6%
COc1ccc(C(=O)NNC(=O)C(=O)/C=C(\O)c2ccc(C)cc2)cc1 | ? | 13µM* | ? | i | i | 1%
COc1ccc(-c2nc(CSCC(=O)NC3CCCc4ccccc43)c(C)o2)cc1 (centres undefined) | 6% | ? | 15% | ? | i | 16µM*
CN1CCN(C(c2ccc(F)cc2)c2sc3nc(-c4ccco4)nn3c2O)CC1 (centres undefined) | . | . | . | ? | i | .
CCN(CC)CCCNC(=O)CSc1nc(-c2ccc(OC)cc2)cc(C(F)(F)F)n1 | . | . | . | i | i | .
Clc1ccccc1/C=C/c1nc(-c2cccnc2)no1 | 0% | 2µM* | -15% | i | i | 1%
CCCOc1ccc(NC(=O)C2CC(=O)N/C(=N/N=C(C)/C=C/c3ccc(N(C)C)cc3)S2)cc1 (centres undefined) | 3.2µM* | 2.8µM* | 18µM* | 16µM* | ? | 5.2µM*
CCOC(=O)c1ccccc1NC(=O)Cn1c(=O)n(CCCC(=O)NCc2ccc3c(c2)OCO3)c(=O)c2ccccc21 | . | . | . | i | i | .
